Measurements from PubChem BioAssay (NCATS).
Records with an inconclusive call do not appear. Unless noted, calls come from the whole dose curve; as a rule, active = well fitted curve in either direction with a large enough effect (not every such curve was filed as active); inconclusive = small, poorly fitted or top-dose-only effect, or another doubt; inactive = flat fitted curve, though single readings scatter.

Legend:
[1] = AP1 Signaling Pathway (AID 357); conditions: ME-180 AP-1-bla reporter, EGF-induced, beta-lactamase ratio, 5 h; at 17.2 µM (top of the series) unless noted;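 note: ME-180 reporter cells stimulated with EGF at its EC50 level; % is set by controls: 0 for no effect and ±100 for the full control effect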
Procedure, shortened: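 Read-out was the 460nm/530nm emission ratio (excitation 405nm) after CCF4 loading for 2.5 hours at room temperature. Cells carried an AP-1-driven beta-lactamase reporter, were stimulated with EC50 EGF plus compound for 5 hours, and AC50 values came from titrations.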

[2] = NFAT Signaling Pathway (AID 444); conditions: Jurkat NFAT-bla M1, carbachol, beta-lactamase ratio, 5 h; at 17.2 µM (top of the series) unless noted;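 note: carbachol stimulus at about its EC50 of 1 µM final; % is set by controls: 0 for no effect and ±100 for the full control effect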
Procedure, shortened: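 Jurkat cells with NFAT-driven β-lactamase reporter and co-expressed M1 receptor, stimulated with carbachol (final 1 uM, ~EC50), compound titration, 5 h at 37 °C. CCF4 loaded 1 h at RT; 460/530 nm ratio gave %activity and AC50.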

[3] = Stat Signaling Pathway (AID 446); conditions: ME-180 (cervical carcinoma) SIE beta-lactamase reporter, IL-6 stimulated, 5 h; at 17.2 µM (top of the series) unless noted;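 note: ME-180 cervical cancer cells given 40 pM IL-6 alongside compound; SIE-controlled beta-lactamase reporter measured as 460/530 nm FRET emission ratio; % is set by controls: 0 for no effect and ±100 for the full control effect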
Procedure, shortened: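 Overnight-plated ME-180 cells bearing a STAT Inducible Element beta-lactamase reporter; 5 h co-exposure to compound and 40 pM IL-6; values normalized to 300 pM IL-6 and 125 nM JAK inhibitor controls.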

[4] = target: Glucocorticoid receptor (Homo sapiens) (UniProt P04150); assay: GR-GFP Redistribution (AID 450;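 active = compounds whose dose series gives a full or clear partial fitted curve of increased nuclear translocation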; note: potency is the fitted concentration of half-maximal effect)
Sequence of Glucocorticoid receptor (Homo sapiens) (P04150 whole entry, looked up): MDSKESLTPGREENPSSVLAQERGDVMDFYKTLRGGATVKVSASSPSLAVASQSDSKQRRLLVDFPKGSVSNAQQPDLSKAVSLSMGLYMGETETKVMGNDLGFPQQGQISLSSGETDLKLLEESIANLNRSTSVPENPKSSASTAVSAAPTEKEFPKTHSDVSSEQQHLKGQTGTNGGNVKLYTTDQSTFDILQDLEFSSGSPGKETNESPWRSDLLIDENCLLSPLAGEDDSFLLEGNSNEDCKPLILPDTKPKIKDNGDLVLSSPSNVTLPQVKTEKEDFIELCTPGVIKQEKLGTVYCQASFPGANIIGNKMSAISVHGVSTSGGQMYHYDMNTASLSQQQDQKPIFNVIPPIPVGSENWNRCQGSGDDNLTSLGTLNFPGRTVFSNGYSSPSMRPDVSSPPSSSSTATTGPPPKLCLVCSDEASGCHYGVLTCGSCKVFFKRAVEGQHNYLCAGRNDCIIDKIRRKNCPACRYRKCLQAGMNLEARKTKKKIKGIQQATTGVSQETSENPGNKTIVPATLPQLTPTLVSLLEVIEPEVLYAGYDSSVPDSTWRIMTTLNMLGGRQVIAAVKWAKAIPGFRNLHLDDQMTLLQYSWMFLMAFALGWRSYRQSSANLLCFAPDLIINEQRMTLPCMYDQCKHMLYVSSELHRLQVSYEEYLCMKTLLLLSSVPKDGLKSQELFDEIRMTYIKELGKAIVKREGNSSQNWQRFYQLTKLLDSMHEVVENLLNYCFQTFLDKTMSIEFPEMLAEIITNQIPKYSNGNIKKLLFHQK

CCOc1ccc(N=C(NC#N)SCC(=O)NC2CC2)cc1
inactive: activity change, negative = inhibition [1] -3.71% | activity change, negative = inhibition [2] -22.1% | activity, negative = inhibition [3] -16.7% | Potency [4] > 20.6 µM

COc1ccc(/C(O)=C2/C(=O)C(=O)N(CCCN(C)C)C2c2cccc(Cl)c2)cc1OC (configuration not stated)
inactive: activity change, negative = inhibition [1] -5.39% | activity change, negative = inhibition [2] 6.97% | activity, negative = inhibition [3] 3.83% | Potency [4] > 20.6 µM

CCN(CC)CCCN1C(=O)C(=O)/C(=C(/O)c2ccc3c(c2)CC(C)O3)C1c1cccnc1 (configuration not stated)
inactive: activity change, negative = inhibition [1] 4.22% | activity change, negative = inhibition [2] 11.9% | activity, negative = inhibition [3] 9.37% | Potency [4] > 20.6 µM

Cc1ccc2[nH]c3c(c2c1)CCCC3C(N)=O (configuration not stated)
inactive: activity change, negative = inhibition [1] -5.19% | activity change, negative = inhibition [2] -1.59% | activity, negative = inhibition [3] 8.83% | Potency [4] > 20.6 µM

CCN(CC)c1ncc(C)c(=O)[nH]1
inactive: activity change, negative = inhibition [1] 16.3% | activity change, negative = inhibition [2] 2.65% | activity, negative = inhibition [3] 7.65% | Potency [4] > 20.6 µM

COc1ccc(C2=Nn3c(nnc3-c3ccccn3)SC2)cc1
inactive: activity change, negative = inhibition [1] -4.44% | activity change, negative = inhibition [2] 2.81% | activity, negative = inhibition [3] 6.62% | Potency [4] > 20.6 µM

CCOc1nc(SC(C(C)=O)C(=O)Nc2ccccc2)nc(N(C)C)n1 (configuration not stated)
inactive: activity change, negative = inhibition [1] -3.25% | activity change, negative = inhibition [2] 19.9% | activity, negative = inhibition [3] 72.5% | Potency [4] > 20.6 µM

CC(=O)C1(C)OC(N)=C(C#N)C(c2ccccc2)C1(C#N)C#N (configuration not stated)
inactive: activity change, negative = inhibition [1] 13.9% | activity change, negative = inhibition [2] -28.6% | activity, negative = inhibition [3] -4.54% | Potency [4] > 20.6 µM

CCC(=O)NC1(C(F)(F)F)C(=O)Nc2c1c(=O)[nH]c(=O)n2Cc1ccco1 (configuration not stated)
inactive: activity change, negative = inhibition [1] 6.62% | activity change, negative = inhibition [2] 18.9% | activity, negative = inhibition [3] -0.859% | Potency [4] > 20.6 µM

CN(C)c1cccc2c(S(=O)(=O)N3CCOCC3)cccc12
inactive: activity change, negative = inhibition [1] -2.48% | activity change, negative = inhibition [2] -4.98% | activity, negative = inhibition [3] 7.43% | Potency [4] > 20.6 µM

Cn1c(Cn2cnc3ccccc32)nc2ccccc21
inactive: activity change, negative = inhibition [1] -1.15% | activity change, negative = inhibition [2] 3.95% | activity, negative = inhibition [3] -2% | Potency [4] > 20.6 µM

COc1ccc2cnn(-c3ccccc3C)c(=O)c2c1OC
inactive: activity change, negative = inhibition [1] 10.7% | activity change, negative = inhibition [2] -6.03% | activity, negative = inhibition [3] 24.1% | Potency [4] > 20.6 µM

CCCCCOC(=O)C(C)c1c(C)[nH]c(=S)[nH]c1=O (configuration not stated)
inactive: activity change, negative = inhibition [1] 7.28% | activity change, negative = inhibition [2] 6.16% | activity, negative = inhibition [3] -4.24% | Potency [4] > 20.6 µM

CCOC(=O)c1c(C)[nH]c(/C(C)=N/O)c1C
inactive: activity change, negative = inhibition [1] -4.81% | activity change, negative = inhibition [2] 3.09% | activity, negative = inhibition [3] -8.45% | Potency [4] > 20.6 µM

Oc1ccc2ccccc2c1C=NC12CN3CCN(CN(C3)C1)C2
inactive: activity change, negative = inhibition [1] 6.89% | activity change, negative = inhibition [2] -22.1% | activity, negative = inhibition [3] -13.6% | Potency [4] > 20.6 µM

Cn1ncc(N=Cc2ccccc2)c1C(N)=O
inactive: activity change, negative = inhibition [1] 5.51% | activity change, negative = inhibition [2] 6.04% | activity, negative = inhibition [3] 5.52% | Potency [4] > 20.6 µM

CC(=O)Nn1cnc2c(c1=O)C1(CCCC1)Cc1ccccc1-2
inactive: activity change, negative = inhibition [1] -8.59% | activity change, negative = inhibition [2] -0.355% | activity, negative = inhibition [3] 10.3% | Potency [4] > 20.6 µM

Cc1cc2c(c(=O)o1)C(CC(C)C)C(C#N)=C(N)O2 (configuration not stated)
inactive: activity change, negative = inhibition [1] 14.1% | activity change, negative = inhibition [2] 4.64% | activity, negative = inhibition [3] 1.38% | Potency [4] > 20.6 µM

CC(C)(C)C1=Nn2c(nnc2-c2ccco2)SC1
inactive: activity change, negative = inhibition [1] 2.22% | activity change, negative = inhibition [2] 11.1% | activity, negative = inhibition [3] 8.01% | Potency [4] > 20.6 µM

COC(=O)C1=C(C)N=C2SC(C)C(=O)N2C1/C=C/c1ccccc1OC (configuration not stated)
inactive: activity change, negative = inhibition [1] 2.3% | activity change, negative = inhibition [2] -16.8% | activity, negative = inhibition [3] -6.43% | Potency [4] > 20.6 µM

COC(=O)c1ccccc1N1C(=O)[C@@H]2C(c3ccc(Br)cc3)=NO[C@@H]2C1=O
inactive: activity change, negative = inhibition [1] 11.9% | activity change, negative = inhibition [2] 19.8% | activity, negative = inhibition [3] 7.92% | Potency [4] > 20.6 µM

C=CCNc1nc(N2CCOCC2)c(C#N)c2c1CN(C)CC2
inactive: activity change, negative = inhibition [1] 4.63% | activity change, negative = inhibition [2] -4.25% | activity, negative = inhibition [3] 2.07% | Potency [4] > 20.6 µM

Cc1noc(NS(=O)(=O)c2ccc(NC(=O)COc3ccccc3)cc2)c1C
inactive: activity change, negative = inhibition [1] 2.17% | activity change, negative = inhibition [2] 1.26% | activity, negative = inhibition [3] -0.515% | Potency [4] > 20.6 µM

O=CN1CCN(C(=O)CN2C(=O)c3ccccc3C2=O)CC1
inactive: activity change, negative = inhibition [1] 10.2% | activity change, negative = inhibition [2] 11.9% | activity, negative = inhibition [3] 6.47% | Potency [4] > 20.6 µM

CCCCOC(=O)CSC1=C(C#N)C(c2ccccc2OC)C(C#N)C(=O)N1 (configuration not stated)
inactive: activity change, negative = inhibition [1] -23.2% | activity change, negative = inhibition [2] 20.9% | activity, negative = inhibition [3] -14% | Potency [4] > 20.6 µM

CCOC(=O)CSc1nc2ccccc2c(=O)n1C
inactive: activity change, negative = inhibition [1] -12.5% | activity change, negative = inhibition [2] -11.5% | activity, negative = inhibition [3] 1.58% | Potency [4] > 20.6 µM

O=C(c1ccco1)N1CCN(c2ncnc3c2[nH]c2ccccc23)CC1
inactive: activity change, negative = inhibition [1] -12% | activity change, negative = inhibition [2] 11% | activity, negative = inhibition [3] -16.9% | Potency [4] > 20.6 µM

Cn1c(=O)c2c(nc(Br)n2CCSc2nc3ccccc3o2)n(C)c1=O
inactive: activity change, negative = inhibition [1] 5.24% | activity change, negative = inhibition [2] 1.98% | activity, negative = inhibition [3] 10.5% | Potency [4] > 20.6 µM
